From PubChem
Compounds with a hit are over-represented: about 7.5% of the library has one in this group of screens.
NPC1 prom act – qHTS Assay for NPC1 Promoter Activators; Huh7 NPC1 promoter luciferase reporter, 24 h; Potency, µM (series often up to 9.22 µM), for inactives: top-dose activation, hits mostly activators; actives 2.4% (n = 320,000); AID 485313, 2010; further: % of control where 0% means no effect; nearly all actives have a fitted effect of over 60% in size
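Stable NPC1-promoter luciferase Huh7 line; cpd (DMSO) 24 h, 37 °C, 5% CO2; Amplite luciferase reagent 10 min RT; luminescence readout. qHTS format.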
ELG1 genotoxic – qHTS screen for small molecules that induce genotoxicity in human embryonic kidney (HEK293T) cells expressing luciferase-tagged ELG1; HEK293T ELG1-luciferase reporter, luminescence, 16 h; Potency, µM (highest dose often 46 µM), inactives show top-dose activity change, positive = activation, hits mostly activators; AID 504466, 2011; actives 1.3% (n = 330,000); further: % of control where 0% means no effect; nearly all actives have a fitted effect of over 60% in size
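Genotoxicity was scored as increased ELG1-luciferase reporter signal, measured by ONE-Glo luminescence (30 min, room temperature). Compound or vehicle exposure of the HEK293T reporter cells lasted 16 hr at 37°C.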
Rab9 prom act – qHTS Assay for Rab9 Promoter Activators; actives 2.8% (n = 320,000); Potency, µM (top dose mostly 9.22 µM), for inactives: top-dose activation, negative = inhibition, usual class: activators; Huh7 Rab9 promoter-luciferase reporter, luminescence, 24 h; further: % of control where 0% means no effect; nearly all actives have a fitted effect of over 60% in size
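Huh7 cells stably carrying Rab9 promoter–luciferase reporter, plated 1500 cells/well, compound added after 2 h and incubated 24 h at 37 °C; luciferase luminescence then read after 10 min with detection reagent.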
SMN2 splice up – qHTS Assay for Enhancers of SMN2 Splice Variant Expression | Potency, µM (highest dose often 46.1 µM), inactives show at the top dose activity change, positive = activation, hits mostly activators | HEK293 SMN2-luciferase splicing reporter, luminescence, 30-36 h | actives 2.8% (n = 210,000); further: % of control where 0% means no effect; nearly all actives have a fitted effect of over 55% in size
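qHTS luciferase splicing reporter: luminescence rises when SMN2 exon 7 is included in transfected HEK293 cells. Compound exposure lasted 30-36 h at 37C, with 4.5 mM final sodium butyrate as control, followed by a ONE-Glo read.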
FLuc modulator – qHTS profiling assay for firefly luciferase inhibitor/activator using purifed enzyme and Km concentrations of substrates (counterscreen for miR-21 project). purified FLuc, Km substrates, luminescence inhibition. Potency, µM (highest dose often 57.5 µM), for inactives: at the highest dose activity change, negative = inhibition, hits mostly inhibitors. actives 6.9% (n = 360,000). AID 588342, 2011;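 further: plate controls were vehicle for no effect and reference inhibitor for full effect; nearly all actives have a fitted effect of over 55% in size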
Target sequence (P08659 whole entry, looked up): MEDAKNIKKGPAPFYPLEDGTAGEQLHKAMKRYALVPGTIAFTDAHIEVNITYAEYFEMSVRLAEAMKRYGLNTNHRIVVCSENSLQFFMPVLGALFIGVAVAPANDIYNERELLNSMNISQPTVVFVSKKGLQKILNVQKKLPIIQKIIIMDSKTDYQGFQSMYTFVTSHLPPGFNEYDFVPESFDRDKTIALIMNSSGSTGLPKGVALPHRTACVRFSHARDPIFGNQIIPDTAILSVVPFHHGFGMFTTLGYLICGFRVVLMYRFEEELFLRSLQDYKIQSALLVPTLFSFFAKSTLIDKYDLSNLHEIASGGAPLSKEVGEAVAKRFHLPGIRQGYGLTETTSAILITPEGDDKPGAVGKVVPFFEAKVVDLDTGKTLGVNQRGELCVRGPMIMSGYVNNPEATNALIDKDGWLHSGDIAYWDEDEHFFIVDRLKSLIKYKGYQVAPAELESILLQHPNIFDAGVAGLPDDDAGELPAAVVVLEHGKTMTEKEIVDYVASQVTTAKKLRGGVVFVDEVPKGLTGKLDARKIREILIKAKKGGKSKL
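Biochemical qHTS of compounds, final roughly 60 µM downward over six points, against 10 nM purified firefly luciferase using Km concentrations of substrates (10 uM D-luciferin, 10 uM ATP) in Tris acetate pH 7.5 buffer; luminescence output.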
KinaseGlo FLuc – Counterscreen for Luciferase (Kinase-Glo TM) Inhibition | Luciferin 4-monooxygenase (Photuris pensylvanica), Q27757 | Kinase-Glo luciferase, ATP luminescence, 8 min | Potency, µM (series often up to 38.3 µM), for the others: at the top dose activity change, negative = inhibition, hits mostly inhibitors | actives 0.28% (n = 200,000); further: on the % scale 0 is the no-effect control and ±100 the full control effect; nearly all actives have a fitted effect of over 60% in size
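Light output from Kinase-Glo luciferase with luciferin and 10 uM ATP in 50 mM imidazole pH 7.2, KCl, MgCl2, Tween 20, BSA; compound pin-delivered, 8-min ambient incubation, then luminescence read.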
Starred values were filed as active, the others as inactive; u = inconclusive; x = no result given; [ ] = dose if it differs, or a comment. The call rests on the fitted dose curve; in most records, active means well fitted curve in the direction sought with a large enough effect; inconclusive means small, poorly fitted or top-dose-only effect, or another doubt; inactive means no such curve, though single readings can be large; an effect the other way counts as inactive or inconclusive. Potency means the concentration at half of the fitted maximal effect.

SMILES	NPC1 prom act	ELG1 genotoxic	Rab9 prom act	SMN2 splice up	FLuc modulator	KinaseGlo FLuc
Cn1cc(Cl)c(C(=O)N/N=C/c2ccc3c4c(cccc24)CC3)n1	2µM*	u	1.4µM*	x	0.54µM*	x
CC(C)COc1ccc(C(=O)Nc2ccc([N+](=O)[O-])cc2)cc1	17%	0%	21%	-1%	-9%	-1%
O=C(CSc1nnnn1-c1ccccc1)N1CCCc2ccccc21	2%	0%	7%	-12%	-7%	-3%
COc1cccc(-c2cc(=O)c3ccccc3o2)c1N	2.3µM*	x	2.1µM*	11µM*	x	-9%
CC(C)COC(=O)N1CCCC1C(=O)O (stereo not drawn)	7%	4%	3.2µM*	11%	1%	-1%
O=C(c1cc2cc(Br)ccc2[nH]1)N1CCc2ccccc21	5µM*	2%	22%	x	1%	x
COc1ccccc1Nc1nc2ccccc2[nH]1	u	11%	u	6%	9.5µM*	-7%
Cc1nc2c(C(=O)Nc3ccc(N4CCCC(O)C4)cc3)snc2c(=O)[nH]1 (stereo not drawn)	17%	12%	2%	x	3µM*	x
Cc1cccc(CCNC(=O)c2nc(-c3ccc(Cl)cc3)n3c2CCCCC3)c1	x	x	x	x	-16%	x
O=C(Nc1ccccc1F)c1ccc(C(=O)c2ccccc2)cc1	2.8µM*	u	3.5µM*	x	11µM*	x
CC(=O)c1ccc(OCc2cc(C(=O)N3CCC(Oc4ccccc4C)CC3)no2)cc1	u	15%	u	x	19µM*	x
Nc1c(C(=O)NC2CCCC2)c2nc3ccccc3nc2n1/N=C/c1ccco1	-2%	1%	-5%	-18%	5%	2%
Cc1ccc(Cn2c(CNS(=O)(=O)c3cccc([N+](=O)[O-])c3)nc3cccnc32)cc1	x	x	x	x	-7%	x
Cc1ccccc1NC(=O)c1ccc(OCC(=O)Nc2ccccc2F)cc1	-1%	-7%	-1%	-7%	4%	0%
CC1CCCCN1S(=O)(=O)c1ccc2[nH]c(=O)cc(C(=O)NCCc3ccc(Cl)cc3)c2c1 (stereo not drawn)	x	x	x	x	0%	x
CCC(C(=O)Nc1ccc(F)cc1F)n1nc(-c2ccccc2)c2c(c1=O)CCCC2 (stereo not drawn)	x	x	x	2%	-12%	x
COc1cccc(C(=O)OCC(=O)NCCNC(=O)COC(=O)c2cccc(OC)c2OC)c1OC	0%	-1%	0%	x	-1%	x
COc1cccc(/C=N/NC(=O)c2cnccn2)c1	16%	14%	11%	17%	12µM*	-8%
COc1ccc(C[C@@H]2C(=O)N[C@H](C)C(=O)N(C)[C@@H]3Cc4ccc(cc4)Oc4cc(ccc4O)C[C@H](C(=O)N[C@@H](C)C(=O)N[C@H](C)C(=O)N2C)N(C)C3=O)cc1	x	x	x	-103%[9.22 µM]	x	-8%[7.66 µM]
Cc1ccc(-c2ccc(=O)[nH]n2)cc1	0%	5%	12%	1%	0%	0%
Cc1ccc(N2C(S)=C(C#N)C(=O)NC2c2ccco2)cc1 (stereo not drawn)	-4%	9%	2%	7%	u	8%
Cc1ccc(-c2nc3ccccc3s2)cc1NC(=S)NC(=O)c1cccc2ccccc12	-2%	u	1%	u	11µM*	2%
Cc1ccc2[nH]cc(CCNC(=O)c3ccc4c(c3)OCO4)c2c1	11%	-6%	-3%	x	u	x
COc1cccc(-c2cc(C(=O)Nc3ccc4c(c3)OCO4)no2)c1	20%	u	17%	-5%	-8%	x
COc1ccccc1OCCSc1nc2ccccc2c(=O)[nH]1	16%	u	15%	u	u	-1%
SMILES	NPC1 prom act	ELG1 genotoxic	Rab9 prom act	SMN2 splice up	FLuc modulator	KinaseGlo FLuc
N#CCSc1nc2ccccc2o1	-2%	-2%	-4%	x	-1%	x
Fc1ccccc1OCCSc1ncnc2nc[nH]c12	26%	u	u	u	u	-2%
Cc1ccc(NC(=O)N2CCC(C(=O)c3ccc(F)cc3)CC2)cc1	0%	-10%	0%	x	-16%	x
O=C(COC(=O)c1cccs1)c1ccccc1	u	14%	4µM*	14%	0.85µM*	-21%
Brc1ccc2nc(-c3c[nH]c4ccccc34)cn2c1	2.2µM*	u	1µM*	10µM*	1.5µM*	-7%
CC(C)Cn1c(SC(C)C(=O)Nc2ccc(N3CCOCC3)cc2)nc2ccccc21 (stereo not drawn)	-3%	2%	-2%	-6%	u	1%
N/C(=N\OC(=O)c1ccc(F)cc1)c1ccc(Br)cc1	u	u	u	19%	2.7µM*	-3%
O=C(Nc1ccccc1N1CCOCC1)c1cnccn1	-8%	1%	4%	0%	1%	-6%
O=C(O)CCc1c2ccc(=O)c(O)c-2oc2c(O)c(O)ccc12	x	x	x	-5%[9.22 µM]	x	-3%[7.66 µM]
Cc1c(NC(=O)/C=C/c2cn(-c3ccccc3)nc2-c2ccccc2)c(=O)n(-c2ccccc2)n1C	1%	-10%	-1%	-10%	21µM*	-6%
N#Cc1ccc2c(c1)C[C@]1(c3ccsc3)Oc3c(c(=O)oc4ccccc34)C2O1	-1%[1.84 µM]	x	-4%[1.84 µM]	x	3.1µM*	x
COc1ccc(OCCOc2ccccc2[N+](=O)[O-])cc1	u	u	u	u	17µM*	-4%
COc1cc(CN2CCN(C(=O)c3ccc(-c4ccccc4)cc3)CC2)cc(OC)c1OC	6%	u	12%	x	21µM*	-2%
COc1cccc(/C=N/Nc2nc3ccccc3[nH]2)c1OC	4µM*	-20%	2.5µM*	x	5.4µM*	x
CN(CCc1ccccn1)C(=O)CCc1nnc(CCCc2ccccc2)o1	u	u	u	x	15µM*	2%
COc1ccccc1C(=O)Nc1ccc2c(c1)CN(C(=O)CSC)CC2	0%	9%	9%	x	24µM*	x
O=C(O)c1ccc(/C=N\Nc2ccc(S(=O)(=O)N3CCOCC3)cc2[N+](=O)[O-])cc1	1%	3%	-3%	x	-3%	x
Cc1ccc2nc(Nc3cccc(C(F)(F)F)c3)c3nnnn3c2c1	x	x	x	x	4%	x
O=C(O)c1ccc(NS(=O)(=O)c2cccc3cccnc23)cc1	0%	1%	-5%	-7%	-1%	1%
Cc1cc(C)n(C(=O)CNC(=O)c2ccc(C(C)(C)C)cc2)n1	-2%	10%	1%	x	7.6µM*	x
Cc1cccc(N2CCN(S(=O)(=O)c3csc(C(N)=O)c3)CC2)c1C	x	x	x	x	-11%	x
Cc1cc(OCc2nc(N)nc(N)c2-c2ccc(Cl)c(Cl)c2)ccc1[N+](=O)[O-]	x	x	x	-40%[9.22 µM]	x	-2%[7.66 µM]
